Data on 43 sequences can be found in PMC7819943, “Rice protein-binding microarrays: a tool to detect cis-acting elements near promoter regions in rice”.

The full ranking holds about 68,000 sequences; the median of “fluorescence intensity (a.u.)” is about 9,100, and the highest 2% start at about 16,000. The entries come from a sample that favours the highest values as a whole.

OsWRKY34, sequence (Q0JBA9 entry or part of it): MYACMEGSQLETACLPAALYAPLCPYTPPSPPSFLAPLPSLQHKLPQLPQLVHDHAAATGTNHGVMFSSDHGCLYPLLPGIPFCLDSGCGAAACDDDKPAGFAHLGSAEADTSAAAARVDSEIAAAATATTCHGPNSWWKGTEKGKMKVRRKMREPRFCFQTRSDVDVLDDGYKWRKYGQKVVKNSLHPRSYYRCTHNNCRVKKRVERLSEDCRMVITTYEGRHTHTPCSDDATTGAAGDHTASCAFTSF

The target of the assay is OsWRKY34 (Oryza sativa, UniProt Q0JBA9 1-250). Description: protein-binding microarray (RPBM); PBS, 2% BSA, 51.3 ng/ul salmon testes DNA, 50 uM zinc acetate, 200 nM TF, 25 C, 1 h; high values mean tight binding. The following applies: protein: recombinant; tags: N-terminal polyhistidine and DsRed monomer fusion (pET32a); label: CyDye5-dUTP incorporated in the synthesized complementary strand; 3' TTTTT single-stranded linker to array surface; dsDNA, one strand shown. In a few lines:
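Using Ni–NTA, transcription factors fused N-terminally to polyhistidine and DsRed were purified after expression in E. coli BL21-CodonPlus. These were incubated at 200 nM with a blocked, double-stranded custom Agilent array for 1 h at 25 °C in a buffer containing 50 µM zinc acetate, and the array was washed. The binding signal is per-feature fluorescence intensity (arbitrary units) on an Axon 4000B scanner.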
As for “CAGTGGAGGGTTGGATCGGTGTGTAGGGGCTTAAGTGCAACGGAGTCACCTAGTGCAG”, the binding signal was 9610 fluorescence intensity (a.u.). In the case of “GCATATGGGGATTCTGGGATTTTGGTTTACAGTCTACATTCGGAGTCACCTAGTGCAG” it was 8100 fluorescence intensity (a.u.); in that of “TGGTGTTTGGTTGGAGGGACTAAAGTAGGGCTAAACTTTACGGAGTCACCTAGTGCAG”, 8870 fluorescence intensity (a.u.).

In the case of “AATGTATTTGTCTTATGTTAAATATATTACTACTCTTTTTCGGAGTCACCTAGTGCAG”, the binding signal was 8080 fluorescence intensity (a.u.).

“CTTATTTCTTTTCCAGTTAGGCATATATTATCTGTTTTCTCGGAGTCACCTAGTGCAG”: the binding signal is 8700 fluorescence intensity (a.u.). As to “AAAGCCTGTGGCCACATCTTATCTTTTCCATCCTTTGCATCGGAGTCACCTAGTGCAG”, the binding signal was 8040 fluorescence intensity (a.u.). For “AGACTTTATTTTTTCCCTGGGCTAAGGACTAGTCCCATATCGGAGTCACCTAGTGCAG”, the binding signal was 8980 fluorescence intensity (a.u.). In the case of “CATATGTTGTTTTCTATTTCCCACTAATTTTCGTCATTTTCGGAGTCACCTAGTGCAG” it was 10400 fluorescence intensity (a.u.); in that of “CTATTCTTGTGTTTTTTTCTATGTTTAATCCTATGTTTTACGGAGTCACCTAGTGCAG”, 16600 fluorescence intensity (a.u.); in that of “CCTCCCTCACCGTCTTCCGCCTCGCCATCTCCAGCTCCGACGGAGTCACCTAGTGCAG”, 10100 fluorescence intensity (a.u.). The value for “TCTCTCGTTTTCCACACACACGTTTTTTAAACTGCTAAACCGGAGTCACCTAGTGCAG” was 10200 fluorescence intensity (a.u.); that for “TACTGCCGTCGCCGTCGCCCCACGTTTCCTTCTCCAGTTTCGGAGTCACCTAGTGCAG” was 8300 fluorescence intensity (a.u.). For the sequence “CACCGTTGACTTTTTCTCACATGTTTGACCATTCGTCTTACGGAGTCACCTAGTGCAG”, the binding signal was 48400 fluorescence intensity (a.u.).

“CCAAAAACACTCACTCGGCCCACATCACGCCACCACCCCGCGGAGTCACCTAGTGCAG”: the binding signal was 9750 fluorescence intensity (a.u.). In the case of “TAGATGAAATGGGTTGGGTTGATTTGGGTTGAAATATGATCGGAGTCACCTAGTGCAG” it was 21800 fluorescence intensity (a.u.); in that of “ACTTTGTAGCCCAATAACCACTATTTGATTCAACAGGTTTCGGAGTCACCTAGTGCAG”, 9900 fluorescence intensity (a.u.). The value for “TGCGGGATGGCTGGTTGGTGTGCGTGTGCTTCGGTGCGTTCGGAGTCACCTAGTGCAG” was 10400 fluorescence intensity (a.u.). In the case of “CTCGCGCGCCCCGCCCGTTTCGCCTCGGCCGCCTCCTCCACGGAGTCACCTAGTGCAG” it was 8480 fluorescence intensity (a.u.). On to “TCATATATGAGTTTGTGGGTGTGGGTGTTTGCGAGCTTTTCGGAGTCACCTAGTGCAG”, for which the binding signal is 30700 fluorescence intensity (a.u.). As to “ATTGTTTGTCCCGTCCCTACATCACGCCAAAAGTCACAACCGGAGTCACCTAGTGCAG”, the binding signal was 11800 fluorescence intensity (a.u.). The value for “TTTGACGCCGTTGACTTTTTTAAACATGCTTGATCATTCACGGAGTCACCTAGTGCAG” was 13700 fluorescence intensity (a.u.). The value for “TCCACCATTGACCAATGCCACGTCCTGCCAAATCCTCCTCCGGAGTCACCTAGTGCAG” was 10700 fluorescence intensity (a.u.); that for “GCGGTGCAGGGCGGTGGCGGCGGCGGGTGGGGCGGTGGCGCGGAGTCACCTAGTGCAG” was 20900 fluorescence intensity (a.u.); that for “TTCGAGCACATCTACTTCGCGCTCCCAAACTCCGTGGTGTCGGAGTCACCTAGTGCAG” was 8080 fluorescence intensity (a.u.). “CAACGGCGAATCAACGCCCGAACCGACTCTTTTATCTTTTCGGAGTCACCTAGTGCAG”: the binding signal was 9920 fluorescence intensity (a.u.). In the case of “ACACCATGTTTCCACATTGCATTTCCTTCTGTTTTTTCTTCGGAGTCACCTAGTGCAG” it was 17600 fluorescence intensity (a.u.). In the case of “AGAGGTTTGGGGTTGGTTCATCTCGCGGGCTTGGGCGGCGCGGAGTCACCTAGTGCAG”, the binding signal is 14400 fluorescence intensity (a.u.). As for “GTCATCCTGTTTCACTGCTAGCTCTCCCTAAATTTTGAAACGGAGTCACCTAGTGCAG”, the binding signal was 8490 fluorescence intensity (a.u.). Take “GCTGCTGCTGCCGCCCGGCCGCCACCCGTGACCCGCGCCACGGAGTCACCTAGTGCAG”: the binding signal is 8860 fluorescence intensity (a.u.).

As for “CTTCGCTTTCGTCACGTTCTTGATTTGGGCGGGCGCGGAGCGGAGTCACCTAGTGCAG”, the binding signal is 8980 fluorescence intensity (a.u.). The value for “GTGGCCGGCGGCGTTCGGGCGTGGGCGGGGAGGCCGGATCCGGAGTCACCTAGTGCAG” was 13700 fluorescence intensity (a.u.); that for “TTTTCTTTTTTCCCGCACTTTCTTTTCTTCCCGGAGATGTCGGAGTCACCTAGTGCAG” was 8400 fluorescence intensity (a.u.); that for “ATTGCCGTTTATATTTGGTCAAATTTAAACGTTTTCTTTTCGGAGTCACCTAGTGCAG” was 8020 fluorescence intensity (a.u.). In the case of “ACACAGGCAGCAGTAGCACCTCGATCCATCTACCATTTTACGGAGTCACCTAGTGCAG”, the binding signal is 10200 fluorescence intensity (a.u.).

Turning to “GGAGATCCTGAGGCAGCGGGGAGAGGGGAGGTGGGCGATGCGGAGTCACCTAGTGCAG”, the binding signal is 10500 fluorescence intensity (a.u.). “GCATGGTGGCGGCGGGAAGGAGGAGTGGGGCGGCGGGTGCCGGAGTCACCTAGTGCAG”: the binding signal is 16100 fluorescence intensity (a.u.). In the case of “GTTGGGGAGAAGGGGTGGTAAAATTTCTGGTATTATGGTTCGGAGTCACCTAGTGCAG” it was 11700 fluorescence intensity (a.u.); in that of “AGTCCGTGCTGCAGATCTGCTCTTTTCTCTTCGTTTAACTCGGAGTCACCTAGTGCAG”, 10300 fluorescence intensity (a.u.). The value for “TAAAGTCAAACTGTTTTTTTAAGTTTGACCAAGCTTTTGACGGAGTCACCTAGTGCAG” was 10400 fluorescence intensity (a.u.). In the case of “CACAGATCATTACACACTGTTTGAGCATCTCTCTATTCCTCGGAGTCACCTAGTGCAG” it was 8320 fluorescence intensity (a.u.); in that of “GGAGTATATAAATATATATATTAAATACAACTCTAGACTACGGAGTCACCTAGTGCAG”, 26700 fluorescence intensity (a.u.); in that of “CGCCTGCCTGCCGCCACCGCCACTCCACTTTGCTTCACCGCGGAGTCACCTAGTGCAG”, 9570 fluorescence intensity (a.u.).

In the case of “GGTTGGCTTCTTCTCGGTTTGTTCGTTCCTTGTGGTCGAGCGGAGTCACCTAGTGCAG”, the binding signal was 8240 fluorescence intensity (a.u.).
